# TROY NFkB inh: inhibitors of TROY-driven NF-kB signaling, primary screen, Q293 LMP1-TROYcd cells, NF-kB luciferase, uHTS. Q293 LMP1-TROYcd NF-kB luciferase reporter, 4 h. inhibition, % at 10 µM. 360,000 compounds, 0.98% hits. AID 1347056, 2019;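 active = compounds whose plate-normalised and pattern-corrected inhibition of the luciferase reporter signal at the single screening dose is 50% or more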
# LGR2 inh: inhibitors of bursicon-induced LGR2 CRE-luciferase signal, primary screen, cell-based, HEK293, CRE-luciferase reporter, bursicon stimulation; Drosophila bursicon receptor LGR2 (rickets); AID 720647, 2013; 380,000 compounds, 0.35% hits; inhibition, % at 9.99 µM; bursicon-stimulated, 4 h;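 active = drop in luminescence signal, shown as inhibition above about 50% in the replicate tests, limit read from the data, passing the limit was not always enough; inconclusive = probably only some replicates passing the limit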;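 also: agonist challenge used bursicon conditioned medium at about half maximal strength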
# HSP90 refold inh: HSP90 inhibitors, primary screen, cell lysate, luminescence; Heat shock protein HSP 90 (rabbit reticulocyte lysate; luciferase refolding); inhibition, % at 5.6 µM; 290,000 compounds, 0.91% hits; Rabbit reticulocyte lysate, luciferase refolding luminescence, 3 h;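 active = inhibition above the screen-wide mean plus 3 SD, computed separately per campaign, cut at about 16% in these data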;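 also: 0% = DMSO wells and 100% = 60 µM geldanamycin wells; inhibitors lower the luminescence because luciferase stays unfolded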
# aDG glyco up: activators of alpha-DG glycosylation, primary screen, uHTS, Pro5-aDG cells, AlphaScreen; alpha-DG glycosylation AlphaScreen (IIH6); 0% Pro5, 100% B10-LARGE cell signal; activation, % at 10 µM; 360,000 compounds, 0.22% hits; AID 624168, 2012;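 active = activation of at least 8% versus controls, or a plate z-score of at least 8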;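 also: Pro5 are CHO cells carrying HIG-tagged alpha-DG that lacks glycosylation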
# EBV LMP1 NFkB: EBV LMP1-driven NF-kappaB luciferase reporter inhibitors, primary screen, cell-based, luminescence, single point; LMP1-induced NF-kappaB luciferase reporter cells; AID 504558, 2011; 350,000 compounds, 0.69% hits; inhibition, % at 12.5 µM; in the data active = inhibition above about 41%; inconclusive = no clear call, values can overlap the other calls;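 also: 0% = neutral control wells and 100% = reference inhibitor control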
# TWEAK-Fn14 inh: inhibitors of TWEAK-Fn14 signaling, primary screen, luciferase reporter cells, uHTS. TWEAK-stimulated Fn14 reporter cells, luciferase luminescence, 8 h. inhibition, % at 10 µM. 360,000 compounds, 2% hits. AID 1159606, 2016; in the data active = inhibition above about 50%
# * = called active by the depositor; ? = inconclusive; / = no result shown. Hits are enriched below; roughly 2.6% of the tested compounds scored in any of these assays.
SMILES,TROY NFkB inh,LGR2 inh,HSP90 refold inh,aDG glyco up,EBV LMP1 NFkB,TWEAK-Fn14 inh
COc1cc(-c2cnc3c(NC(C)=O)cc(-c4ccc(N5CCN(C)CC5)cc4)cn23)cc(OC)c1OC,63*,22,/,0,/,54*
COC(=O)c1ccc(Nc2cc(C)nc3ccc(C)cc23)cc1,-25,74*,4,0,1,-16
OC[C@@H]1CN(Cc2ccc(-c3ccccc3)cc2)C[C@H](n2cnc3c(Nc4ccccc4)ncnc32)O1,39,13,/,2,/,92*
COc1cccc(CNc2nc3cc(-c4cccc(OC)c4)sc3c(=O)n2C)c1,-1,-14,/,0,/,-26
CCOc1ccc(-c2nc(CSCC(=O)NC3CC3)c(C)o2)cc1,8,/,2,0,15,8
Cc1ccc([N+](=O)[O-])cc1S(=O)(=O)N(C(=O)c1ccncc1)c1ccc2oc3c(c2c1)CCCC3,22,13,-4,0,2,-2
O=C(NCC(F)(F)F)[C@@H]1[C@@H](CO)[C@@H]2Cn3c(cccc3=O)[C@@H]2N1C(=O)C1CCCC1,/,4,/,/,/,/
COc1ccccc1CN1CC[C@@H]2[C@@H](CO)Nc3ccc(-c4ccc(C(=O)N(C)C)cc4)cc3[C@@H]21,/,31,/,/,/,/
Cc1ccc(-n2ncc(N(C)C)c(Cl)c2=O)cc1,22,/,14,0,12,55*
O=c1cnc2ccccc2n1Cc1ccc(Br)cc1,-60,-26,-1,0,-6,-16
C[C@H](CO)N1C[C@H](C)[C@H](CN(C)S(=O)(=O)c2ccc(F)cc2)Oc2ccc(NS(=O)(=O)c3ccccc3)cc2C1=O,/,7,/,/,/,/
Oc1ccc2ccccc2c1N=Nc1ccccn1,-17,/,12,-1,63*,-80
CC(C)CNS(=O)(=O)c1ccc(CCC(=O)Nc2ccc3c(c2)OCO3)cc1,-21,/,17*,0,4,4
CC(C)CC1NC(=O)N(Cc2nc3ccccc3s2)C1=O (configuration not stated),0,-37,1,0,-7,72*
O=C(NC1=NCCS1)c1ccccc1,-33,6,1,0,-5,0
COc1cccc(NC(=O)C[C@H]2CC[C@H]3[C@@H](COc4ccc(NC(=O)C5CCOCC5)cc4C(=O)N3C)O2)c1,/,1,/,/,/,/
COc1ccc(OC)c(NC(=O)Nc2cccnc2)c1,-13,15,-4,0,-3,52*
COc1ccc(CN=C2NN=C(c3ccc(Cl)cc3)CS2)cc1,8,5,-3,0,-11,-15
CC(C)NC(=O)Nc1ccc2c(c1)C(=O)N([C@@H](C)CO)C[C@@H](C)[C@@H](CN(C)C(=O)c1ccncc1)OCCCC[C@@H](C)O2,/,13,/,/,/,/
COc1ccccc1C1c2ccc3ccccc3c2Oc2ncn(CCN(C)C)c(=N)c21 (configuration not stated),-6,-6,5,0,48*,-8
NC(=O)c1c(NC(=O)c2ccco2)sc2c1CCC2,-35,/,-3,0,-58,18
COc1cc(/C=C2/C(C)=C(C#N)c3nc(N)c(C#N)c(C)c32)ccc1OCC(=O)O,/,1,3,/,-3,/
Cc1ccccc1-c1ccc(C2[C@H]3CNC[C@@H]2N3Cc2cccnc2)cc1 (some centres not stated),/,-35,/,/,/,/
O=S(=O)(c1ccccc1)N1C[C@@H]2N[C@H](C1)C2c1ccc(-c2ccc(F)cc2)cc1 (some centres not stated),/,-18,/,/,/,/
CC(=O)Oc1cccc(N2C(=O)C3C(C2=O)C2C=CC3C23CC3)c1 (configuration not stated),8,/,1,2,0,0
SMILES,TROY NFkB inh,LGR2 inh,HSP90 refold inh,aDG glyco up,EBV LMP1 NFkB,TWEAK-Fn14 inh
Cn1cccc1Cc1nnc(SCC(=O)N2CCCC2)n1CCc1ccccc1,-16,5,-3,0,-10,13
CC1(C(=O)Nc2cccc(C#N)c2)CCN1C(=O)Cc1ccc(-c2ccccc2)cc1 (configuration not stated),23,10,/,3,/,57*
O=C(Nc1ccc(N2CCN(C(=O)c3ccc(Cl)cc3)CC2)cc1)c1cc2ccccc2o1,69*,?,8,0,30,90*
COc1ccc(-c2cnc3c(c2)C(=O)N([C@@H](C)CO)C[C@H](C)[C@@H](CN(C)C(=O)Cc2ccncc2)O3)cc1,/,-6,/,/,/,/
CC1(C)CC(=O)C2=C(C1)c1c(ccc3ccccc13)NC2c1cc([N+](=O)[O-])cc([N+](=O)[O-])c1O (configuration not stated),53*,8,1,0,-9,42
CCC(=O)Nc1nc2ccc3sc(C)nc3c2s1,49,-30,12,0,-8,69*
CCCNC(=O)N1CC2(CCN(C(=O)C3CCOCC3)CC2)c2c([nH]c3cc(OC)ccc23)[C@@H]1CO,/,-11,/,/,/,/
COc1ccccc1NC(=O)c1ccc(NC(=O)c2cc3c(s2)CCC3)cc1,31,14,1,1,11,59*
C[C@H](CO)N1C[C@H](C)[C@H](CN(C)C(=O)C2CC2)Oc2cc(C#CC3CCCC3)ccc2S1(=O)=O,/,12,/,/,/,/
COc1cc(OC)cc(C(=O)NNC(=O)c2ccc3ccccc3n2)c1,57*,-10,/,0,13,37
Cc1cccc(C)c1-n1c(C)cc(/C=N\Nc2ccc([N+](=O)[O-])cn2)c1C,/,/,9,1,1,80*
Cc1cc(C(F)(F)F)nn1CC(=O)N1CCCCC1C (configuration not stated),/,/,0,0,-1,83*
Cc1ccc(S(=O)(=O)N[C@@H]2CC[C@@H](CCNC(=O)CN3CCOCC3)O[C@H]2CO)cc1,/,-3,/,/,/,/
CC(=O)N(C)C[C@@H]1Oc2ncc(C#Cc3ccccc3F)cc2C(=O)N([C@H](C)CO)C[C@@H]1C,/,9,/,/,/,/
COc1ccc(C(=O)c2coc3ccc(OC(C)=O)cc23)cc1,-4,-20,11,0,1,57*
Cc1ccc2occ(/C=N/NC(=O)c3ccccc3Br)c(=O)c2c1,40,14,2,0,0,71*
O=C(c1cccnc1)N1C[C@@H]2[C@H](c3ccccc31)[C@H](CO)N2C(=O)C1CC1,/,-9,/,/,/,/
COc1ccc(-n2cnc3c(cnn3CCC#N)c2=N)cc1,8,2,0,0,85*,-12
CCN(CC)c1ccc(/C=N/NC(=O)Cc2cccs2)c(O)c1,-25,-9,-3,0,33,-13
Cc1cc(C(=O)Nc2cccc3c2O[C@H](CN(C)C(=O)Nc2ccc(C(F)(F)F)cc2)[C@@H](C)CN([C@H](C)CO)C3=O)n(C)n1,/,-9,/,/,/,/

# Assay outcomes: PubChem BioAssay, several laboratories
